The source made the active and inactive calls. The calls were made as follows: active = hit-call score of the fitted dose curve at least 0.9, where 1 is the maximum; inactive = score below 0.9.
What was measured:
Conditions in all cases: mRNA level, 48 h; actives raise or lower the signal
[1] = read-out: ABC Transporter (ABCB1), ABCB1 (gene 5243); test: LTEA_HepaRG_ABCB1: Life Technologies and Expression Analysis (LTEA) Assay for ABC Transporter (ABCB1) using HepaRG (AID 2283460)
Summary of the method: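 HepaRG, 48 h exposure, 8-pt half-log series from 100 uM, 0.5% DMSO vehicle, duplicates. Readout: ABCB1 transcript by Fluidigm TaqMan qRT-PCR, housekeeping-normalized; bidirectional curve fit vs DMSO baseline.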

[2] = read-out: growth arrest and DNA damage 45 (GADD45B), GADD45B (gene 4616); test: LTEA_HepaRG_GADD45B: Life Technologies and Expression Analysis (LTEA) Assay for growth arrest and DNA damage 45 (GADD45B) using HepaRG (AID 2283461)
Summary of the method: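 Transcript level quantified by Fluidigm TaqMan qRT-PCR with three housekeeping genes for normalization, analyzed for up- or down-regulation against 0.5% DMSO. HepaRG cultures dosed 48 h at eight half-log concentrations up to 100 uM, duplicates.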

[3] = read-out: ABC Transporter (ABCC3), ABCC3 (gene 8714); test: LTEA_HepaRG_ABCC3: Life Technologies and Expression Analysis (LTEA) Assay for ABC Transporter (ABCC3) using HepaRG (AID 2283462)
Summary of the method: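 Transcript level by TaqMan qRT-PCR, normalised to three housekeeping genes, fitted in both directions relative to vehicle. Chemicals tested in duplicate at eight half-log concentrations up to 100 uM for 48 h on HepaRG cells (0.5% DMSO).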

[4] = read-out: ABC Transporter (ABCB11), ABCB11 (gene 8647); test: LTEA_HepaRG_ABCB11: Life Technologies and Expression Analysis (LTEA) Assay for ABC Transporter (ABCB11) using HepaRG (AID 2283463)
Summary of the method: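 HepaRG, 48 h exposure, 8-pt half-log CRC top 100 uM, 0.5% DMSO vehicle, duplicates. Readout: TaqMan qRT-PCR of ABCB11 mRNA, housekeeping-normalized (ACTB/GAPDH/POLR2A). Bidirectional fit vs DMSO baseline.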

[5] = read-out: ABC Transporter (ABCC2), ABCC2 (gene 1244); test: LTEA_HepaRG_ABCC2: Life Technologies and Expression Analysis (LTEA) Assay for ABC Transporter (ABCC2) using HepaRG (AID 2283464)
Summary of the method: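 Endpoint is ABCC2 transcript level from qRT-PCR, normalized to three housekeeping genes and fitted bidirectionally relative to DMSO. Human HepaRG cells received test chemical for 48 h at up to 100 uM (8 points, half-log steps, 0.5% DMSO), duplicate wells.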

[6] = read-out: Broad substrate specificity ATP-binding cassette transporter ABCG2 (Homo sapiens) (UniProt Q9UNQ0); test: LTEA_HepaRG_ABCG2: Life Technologies and Expression Analysis (LTEA) Assay for ABC Transporter (ABCG2) using HepaRG (AID 2283465)
Summary of the method: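 HepaRG, 48 h exposure, 8-pt half-log series from 100 uM, 0.5% DMSO vehicle, duplicates. Readout: ABCG2 transcript by qRT-PCR (Fluidigm array), housekeeping-normalized; bidirectional curve fit relative to DMSO baseline.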

[7] = read-out: ATP-citrate lyase (ACLY), ACLY (gene 47); test: LTEA_HepaRG_ACLY: Life Technologies and Expression Analysis (LTEA) Assay for ATP-citrate lyase (ACLY) using HepaRG (AID 2283466)
Summary of the method: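 qRT-PCR readout of ACLY transcript after 48 h chemical treatment of HepaRG cells; expression normalized to three housekeeping genes. Eight-point half-log series, highest 100 uM, 0.5% DMSO vehicle. Gain or loss fitted against DMSO baseline.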

[8] = read-out: Peroxisomal acyl-coenzyme A oxidase 1 (ACOX1) gene, ACOX1 (gene 51); test: LTEA_HepaRG_ACOX1: Life Technologies and Expression Analysis (LTEA) Assay for Peroxisomal acyl-coenzyme A oxidase 1 (ACOX1) gene using HepaRG (AID 2283467)
Summary of the method: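 HepaRG, 48 h chemical exposure, 8-pt half-log series from 100 uM top, 0.5% DMSO vehicle, duplicates. Readout: ACOX1 mRNA by Fluidigm qRT-PCR, housekeeping-normalized; bidirectional fit vs DMSO baseline.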

[9] = read-out: Alkaline Phosphatase, Placental (ALPP) gene, ALPP (gene 250); test: LTEA_HepaRG_ALPP: Life Technologies and Expression Analysis (LTEA) Assay for Alkaline Phosphatase, Placental (ALPP) gene using HepaRG (AID 2283468)
Summary of the method: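 ALPP transcript level, measured by qRT-PCR and normalized to three housekeeping genes (ACTB, GAPDH, POLR2A), after 48 h dosing of differentiated HepaRG in serum-free induction medium. Top concentration 100 uM with half-log dilutions (8 points, 0.5% DMSO, duplicates); bidirectional fitting relative to DMSO.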

[10] = read-out: Bcl-2 (BAD) gene, BAD (gene 572); test: LTEA_HepaRG_BAD: Life Technologies and Expression Analysis (LTEA) Assay for Bcl-2 (BAD) gene using HepaRG (AID 2283469)
Summary of the method: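 HepaRG, 48 h exposure, 8-pt half-log curve from 100 uM in 0.5% DMSO, duplicates. Readout: TaqMan qRT-PCR for BAD mRNA, housekeeping-normalised (ACTB/GAPDH/POLR2A); gain or loss fitted against DMSO baseline.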

[11] = read-out: Bcl-2 (BAX) gene, BAX (gene 581); test: LTEA_HepaRG_BAX: Life Technologies and Expression Analysis (LTEA) Assay for Bcl-2 (BAX) gene using HepaRG (AID 2283470)
Summary of the method: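 qRT-PCR read-out of BAX mRNA, normalized to three housekeeping genes, after 48 h chemical exposure of human HepaRG cells in serum-free induction medium; eight-point half-log series, top 100 uM, 0.5% DMSO vehicle; bidirectional fit versus DMSO.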

[12] = read-out: Alpha-fetoprotein (AFP) gene, AFP (gene 174); test: LTEA_HepaRG_AFP: Life Technologies and Expression Analysis (LTEA) Assay for Alpha-fetoprotein (AFP) gene using HepaRG (AID 2283472)
Summary of the method: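 qRT-PCR (Fluidigm TaqMan) readout of AFP transcript, normalized to three housekeeping genes, fitted bidirectionally against 0.5% DMSO baseline. HepaRG cells received chemicals for 48 h in serum-free induction medium, top concentration 100 uM, half-log steps.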

BCL2L11 (gene 10018) = test: LTEA_HepaRG_BCL2L11: Life Technologies and Expression Analysis (LTEA) Assay for Bcl-2 (BCL2L11) gene using HepaRG (AID 2283473)
Summary of the method: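 BCL2L11 transcript levels are measured by Fluidigm qRT-PCR, normalized to three housekeeping genes. HepaRG cultures were plated 48 h, then treated 48 h with test chemical (top 100 uM, half-log, 0.5% DMSO vehicle); curves were fitted bidirectionally against DMSO.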

[13] = read-out: Apolipoprotein A-V (APOA5) gene, APOA5 (gene 116519); test: LTEA_HepaRG_APOA5: Life Technologies and Expression Analysis (LTEA) Assay for Apolipoprotein A-V (APOA5) gene using HepaRG (AID 2283474)
Summary of the method: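 APOA5 transcript levels were quantified by qRT-PCR, normalized to three housekeeping genes, after 48 h chemical treatment of HepaRG cells (8 points, 100 uM maximum, half-log steps, 0.5% DMSO). Curves fitted in both directions against vehicle.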

[14] = read-out: Apoptosis regulator Bcl-2 (Homo sapiens) (UniProt P10415); test: LTEA_HepaRG_BCL2: Life Technologies and Expression Analysis (LTEA) Assay for Bcl-2 gene using HepaRG (AID 2283475)
Summary of the method: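 qRT-PCR read-out (Fluidigm TaqMan) of BCL2 transcript, normalised to three housekeeping genes, after 48 h chemical exposure of HepaRG cells; 8-point half-log series, top 100 uM, 0.5% DMSO vehicle. Gain or loss of signal fitted relative to DMSO baseline.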

[15] = read-out: Bcl-2 (BID) gene, BID (gene 637); test: LTEA_HepaRG_BID: Life Technologies and Expression Analysis (LTEA) Assay for Bcl-2 (BID) gene using HepaRG (AID 2283476)
Summary of the method: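 HepaRG, 48 h exposure, 8-pt half-log series, top 100 uM, 0.5% DMSO vehicle, duplicates. Readout: BID mRNA by TaqMan qRT-PCR; housekeeping-normalized; bidirectional curve fit vs DMSO baseline.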

Caspase-3 (Homo sapiens) = Caspase-3 (Homo sapiens) (UniProt P42574); test: LTEA_HepaRG_CASP3: Life Technologies and Expression Analysis (LTEA) Assay for cysteine-aspartic acid protease (CASP3) using HepaRG (AID 2283477)
Summary of the method: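 Expression of CASP3 was quantified by TaqMan qRT-PCR against three housekeeping genes (ACTB, GAPDH, POLR2A), bidirectionally versus 0.5% DMSO. HepaRG cultures received compounds in duplicate, top 100 uM with half-log steps, for 48 h in serum-free induction medium.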

[16] = read-out: Cytochrome P450 (CYP24A1), CYP24A1 (gene 1591); test: LTEA_HepaRG_CYP24A1: Life Technologies and Expression Analysis (LTEA) Assay for Cytochrome P450 (CYP24A1) using HepaRG (AID 2283478)
Summary of the method: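 mRNA of CYP24A1 quantified by TaqMan qRT-PCR (ACTB/GAPDH/POLR2A normalization) after 48 h chemical exposure of HepaRG cells, top concentration 100 uM, half-log steps, 0.5% DMSO vehicle, duplicates. Curves fitted bidirectionally against DMSO baseline.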

Measured: AC50

Sequence of Broad substrate specificity ATP-binding cassette transporter ABCG2 (Homo sapiens) (Q9UNQ0 whole entry, looked up): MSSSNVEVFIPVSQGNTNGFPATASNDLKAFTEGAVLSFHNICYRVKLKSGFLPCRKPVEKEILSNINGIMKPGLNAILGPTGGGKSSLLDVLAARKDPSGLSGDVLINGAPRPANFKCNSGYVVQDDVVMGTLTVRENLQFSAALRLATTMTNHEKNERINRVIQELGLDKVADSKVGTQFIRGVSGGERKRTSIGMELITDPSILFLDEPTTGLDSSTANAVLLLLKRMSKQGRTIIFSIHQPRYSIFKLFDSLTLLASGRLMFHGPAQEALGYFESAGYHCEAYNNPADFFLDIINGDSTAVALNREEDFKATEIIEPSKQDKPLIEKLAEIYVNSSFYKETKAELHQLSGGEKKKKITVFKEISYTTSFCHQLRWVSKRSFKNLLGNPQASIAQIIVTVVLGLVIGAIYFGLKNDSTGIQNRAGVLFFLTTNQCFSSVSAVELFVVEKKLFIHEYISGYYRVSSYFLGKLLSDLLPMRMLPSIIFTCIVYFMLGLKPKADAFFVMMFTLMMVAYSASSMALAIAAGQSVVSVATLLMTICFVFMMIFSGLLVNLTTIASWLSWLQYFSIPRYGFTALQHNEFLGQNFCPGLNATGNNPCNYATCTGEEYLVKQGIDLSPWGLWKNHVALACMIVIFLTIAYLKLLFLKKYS
Sequence of Caspase-3 (Homo sapiens) (P42574 whole entry, looked up): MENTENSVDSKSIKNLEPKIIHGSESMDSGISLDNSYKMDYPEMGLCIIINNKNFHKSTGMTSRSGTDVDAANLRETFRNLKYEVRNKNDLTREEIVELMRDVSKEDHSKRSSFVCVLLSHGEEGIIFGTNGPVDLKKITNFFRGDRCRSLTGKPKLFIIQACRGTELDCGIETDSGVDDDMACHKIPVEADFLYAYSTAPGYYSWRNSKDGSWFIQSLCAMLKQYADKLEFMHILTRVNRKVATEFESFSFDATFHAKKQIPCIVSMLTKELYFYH
Sequence of Apoptosis regulator Bcl-2 (Homo sapiens) (P10415 whole entry, looked up): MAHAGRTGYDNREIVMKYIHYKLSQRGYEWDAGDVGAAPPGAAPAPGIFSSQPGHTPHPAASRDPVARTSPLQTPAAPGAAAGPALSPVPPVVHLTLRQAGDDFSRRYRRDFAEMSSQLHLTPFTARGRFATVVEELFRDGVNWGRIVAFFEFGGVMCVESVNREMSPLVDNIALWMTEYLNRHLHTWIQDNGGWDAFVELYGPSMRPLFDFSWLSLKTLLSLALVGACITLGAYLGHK

Nc1ccc2ccccc2c1
inactive: all assays above

O=C(O)C1C(C(=O)O)C2(Cl)C(Cl)=C(Cl)C1(Cl)C2(Cl)Cl (stereo not drawn)
inactive: all assays above

CSC(C)(C)C=NO
not listed: [2]
inactive: all other assays above

CCC(C)(C)c1ccc(O)cc1
inactive: all assays above

O=P(Oc1ccccc1)(Oc1ccccc1)Oc1ccccc1
active: [1] 5.73 µM | [5] 8.94 µM | [6] 8.36 µM | [7] 71.6 µM | [12] 50 µM | [13] 50 µM | [14] 80.4 µM
not listed: [9]
inactive: all other assays above

— PubChem BioAssay (EPA / NIEHS)
